PKM2 act: increases activity of human pyruvate kinase M2; P14618; purified PKM2, Kinase-Glo ATP luminescence, activation; response scale: 0% is enzyme alone, no compound; Potency, µM (titrated, usually from 57.5 µM), hits mostly activators; hit rate 0.34% among 260,000; AID 1631; note: nearly all actives have a fitted effect of over 55% in size
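ATP formation by purified human PK-M2, quantified via coupled luciferase luminescence after 1 h at room temperature with 0.1 mM ADP and 0.5 mM PEP final.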
Six1-Eya2 inh: Six1/Eya2 interaction inhibition; Q15475+O00167; AlphaScreen GST-Six1/His-Eya2 binding, biochemical; hits give low values; activity change, % (concentration not given with the values); hit rate 0.56% among 360,000; AID 651725; in the data active = activity change below about -65%; inconclusive = mostly about -30% to -63%
Target sequence (O00167 whole entry, looked up): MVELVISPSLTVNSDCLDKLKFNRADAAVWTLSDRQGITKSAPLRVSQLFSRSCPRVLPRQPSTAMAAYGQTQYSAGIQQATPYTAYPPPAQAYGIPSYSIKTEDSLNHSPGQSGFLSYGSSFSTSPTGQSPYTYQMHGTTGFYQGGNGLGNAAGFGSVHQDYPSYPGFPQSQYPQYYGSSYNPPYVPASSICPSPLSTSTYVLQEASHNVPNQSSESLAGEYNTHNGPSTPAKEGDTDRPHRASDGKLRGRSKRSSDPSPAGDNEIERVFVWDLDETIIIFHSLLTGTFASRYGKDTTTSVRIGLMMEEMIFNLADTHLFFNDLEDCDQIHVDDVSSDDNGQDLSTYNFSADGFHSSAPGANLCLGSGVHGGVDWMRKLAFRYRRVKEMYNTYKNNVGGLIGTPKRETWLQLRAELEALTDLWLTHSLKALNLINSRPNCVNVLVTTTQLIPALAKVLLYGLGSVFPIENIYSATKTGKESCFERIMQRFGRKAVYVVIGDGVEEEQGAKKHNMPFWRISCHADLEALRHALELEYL
Target sequence (Q15475 whole entry, looked up): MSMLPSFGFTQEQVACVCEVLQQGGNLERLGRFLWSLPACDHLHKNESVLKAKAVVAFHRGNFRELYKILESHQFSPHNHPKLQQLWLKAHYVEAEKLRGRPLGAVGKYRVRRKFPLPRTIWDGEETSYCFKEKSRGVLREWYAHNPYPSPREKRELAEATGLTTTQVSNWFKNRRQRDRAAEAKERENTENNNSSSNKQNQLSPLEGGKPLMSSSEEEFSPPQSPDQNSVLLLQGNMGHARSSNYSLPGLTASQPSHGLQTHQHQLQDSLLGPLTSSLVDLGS
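AlphaScreen luminescence read after one hour at 37 °C in darkness. Pin-transferred compounds met GST-Six1 and His-Eya2 protein (5X stock 250 nM/500 nM) plus glutathione donor and Ni-chelate acceptor beads (5X, 50 ug/mL).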
CtBP-E1A inh: CtBP/E1A binding inhibition | AlphaScreen GST-E1A/His-CtBP binding, 1536-well; hits give low values | activity change, % (test concentration not listed) | hit rate 0.49% among 340,000 | AID 651724; in the data active = activity change below about -65%; inconclusive = mostly about -30% to -63%
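GST-E1A and His-tagged CtBP (125 nM each as 5X stock) were preincubated with pin-transferred compound for 2 h at 37 °C in the dark, then glutathione donor and nickel acceptor beads were added for 1 h before AlphaScreen reading.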
VP16 counter: inhibits Gal4-VP16 luciferase reporter, ROR gamma counter-screen; Drosophila S2 Gal4-VP16 UAS-luciferase, luminescence, 20 h; Potency, µM (titrated, usually from 53.6 µM), most hits filed as inhibitors; hit rate 3.5% among 310,000; AID 2546;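 note: Gal4-VP16 expression switched on by copper sulfate through the metallothionein promoter; nearly all actives have a fitted effect of over 50% in size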
RORg inh: inhibitors of mouse ROR gamma transcriptional activity; Drosophila S2 Gal4-RORgamma UAS-luciferase reporter, 20 h; Potency, µM (titrated, usually from 53.6 µM), hits mostly inhibitors; hit rate 5.4% among 310,000; note: nearly all actives have a fitted effect of over 60% in size
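Read-out: Photinus luciferase luminescence; inhibitors lower reporter signal. Insect Schneider cells with Gal4-ROR gamma fusion under metallothionein promoter, UAS reporter; 700 uM final copper sulfate induction, 20 hr, ambient temperature.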
Hits are given with their value; i = inactive; ? = inconclusive; nt = not tested or not shown; [ ] = dose if it differs, or a comment. In the library only some 5.6% were active in any assay of this set; here they are far more common. Unless noted, calls come from the whole dose curve; as a rule, active = well fitted curve in the direction sought with a large enough effect; inconclusive = small, poorly fitted or top-dose-only effect, or another doubt; inactive = no such curve, though single readings can be large; an effect the other way counts as inactive or inconclusive.

SMILES | PKM2 act | Six1-Eya2 inh | CtBP-E1A inh | VP16 counter | RORg inh
N#CC(C#N)=C1C=CC=CN1/C(=C\c1ccco1)C(=O)c1ccccc1 | i | i | i | 1.78µM | 5.01µM
Nc1nc(Nc2ccccc2)nc(NC2CCCCC2)c1[N+](=O)[O-] | nt | i | ? | i | i
Oc1c(Cl)cc(Cl)cc1C=Nc1ccc(Br)cc1 | i | i | i | i | ?
COc1cc(CNCc2ccccn2)ccc1OCc1ccc(Cl)cc1 | i | ? | ? | i | i
O=C(N/N=C/c1ccc(Cl)c([N+](=O)[O-])c1)C1CC1 | i | i | i | ? | i
COc1ccccc1NS(=O)(=O)c1ccc(C)c(C(=O)N2CCN(c3ccc(O)cc3)CC2)c1 | nt | i | i | nt | nt
O=C(O)CNC(=O)[C@@H](CS)Cc1ccccc1 | nt | nt | nt | i | i
CC(C)(C)c1nn(-c2ccccc2)c2[nH]c(=O)c(CNc3ccc4c(c3)OCCO4)cc12 | i | ? | i | i | ?
Cc1ccc(NC(=O)C2CCN(C(=O)c3ccco3)CC2)cc1C | nt | i | i | i | i
COc1cccc(-c2cn(-c3cccc(C(F)(F)F)c3)c(=S)[nH]2)c1 | nt | i | i | ? | 3.16µM
Cn1c(=O)n(C)c2cc(/C=N/NC(=S)NCc3ccccc3)ccc21 | i | ? | i | ? | 10µM
CC(Oc1ccc(-c2ccccc2)cc1)C(=O)N/N=C/c1cccnc1 (stereo not drawn) | nt | i | i | i | i
C/C(=N\NC(=O)c1ccc([N+](=O)[O-])cc1)c1cc2ccccc2oc1=O | i | ? | ? | ? | 15.8µM
O=C(COc1ccc(/C=N/NC(=O)c2cc3ccccc3o2)cc1Cl)Nc1ccccc1 | i | i | i | 0.89µM | 1.3µM
COc1ccccc1OCCC(=O)OCC(=O)c1[nH]c(C)c(C(C)=O)c1C | i | i | i | ? | 14.1µM
CCc1cc(SC#N)cc(C)c1NC(=O)CCl | i | i | i | i | i
O=C(c1cc(COc2cccc(C(F)(F)F)c2)on1)N1CCCC1 | nt | i | i | nt | nt
O=C(NCc1ccco1)N1c2ccccc2Sc2ccccc21 | i | i | i | 35.5µM | ?
COc1ccc(O)c(/C=N/NC(=S)NCCc2ccccc2)c1 | i | ? | ? | 7.08µM | 3.16µM
Cc1ccc(C)c(NC(=S)NNc2ccc(F)cc2F)c1 | nt | i | i | 3.16µM | ?
Cc1cccc(NC(=O)C(CC(C)C)NC(=O)C2CCC(C)CC2)n1 (stereo not drawn) | i | i | i | i[10 µM] | i
Cc1ccc(S(=O)(=O)NNC(=O)C(=O)NNc2ccccn2)cc1 | i | -88.2 | -92.6 | i | 8.91µM
O=C(Nc1nccs1)c1cc(-c2ccccc2)nn1-c1ccccc1 | i | i | i | ? | ?
CCN(CC)c1ccc(N=Nc2ncn[nH]2)cc1 | i | -69 | -74 | i | i
N#Cc1cccc(C(=O)C(=O)N2CCN(c3ccccc3)CC2)c1 | nt | i | i | nt | nt
SMILES | PKM2 act | Six1-Eya2 inh | CtBP-E1A inh | VP16 counter | RORg inh
Cc1onc(-c2ccccc2)c1C(=O)N/N=C/c1cc(Br)c(Br)o1 | i | i | i | 10µM | 7.1µM
Cc1cccc(NC(=O)C(C)Oc2ccc(C)nc2[N+](=O)[O-])c1 (stereo not drawn) | nt | i | nt | nt | nt
CCS(=O)(=O)c1ccc(O)c(NC(=O)c2cc(OC)c(OC)c(OC)c2)c1 | i | i | i | i | i
COc1ccc2c(c1)c(/C=N/Nc1ccc(C(=O)O)cc1)c(C)n2C | i | i | nt | ? | ?
CCOC(=O)c1cnc2nc(N3CCOCC3)nn2c1N | i | i | i | i | i
COC(=O)/C(=N\Nc1ccc(Cl)cc1)Sc1nnc(-c2ccc(OC)cc2)n1C | i | i | i | ? | 5.6µM
CCS(=O)(=O)c1ccc(N=Nc2ccc(O)c3ncccc23)c(OC)c1 | i | -83 | -93 | 16µM | 7.1µM
CCOC(=O)c1cnc(-n2nc(C)cc2C)nc1N1CCOCC1 | i | i | i | 11µM | i
CCCCc1ccc(NC(=S)NCc2ccc(OC)cc2)cc1 | i | i | nt | ? | 4µM
CCCCC(=O)NC(c1ccc(N(C)C)cc1)c1ccc2cccnc2c1O (stereo not drawn) | i | -70.4 | -91.0 | 3.16µM | 5.01µM
COc1ccc(N2C(=S)NC3N2C(=S)NC3(C)c2ccccc2)cc1 (stereo not drawn) | i | i | i | i | i

Screening results deposited in PubChem BioAssay by National Center for Advancing Translational Sciences (NCATS).
